Compound activity deposited in PubChem by several laboratories.
SMARCA2 act – increases SMARCA2 function in MMTV reporter cells; 370,000 tested, 1% active; AID 652017; activation, % at 9.1 µM; MG213 cells, MMTV-luciferase reporter, dexamethasone, overnight; in the data active = activation above about 7.8%
proKLK7 act – activators of human kallikrein-7 zymogen; P49862; purified proKLK7, EDANS-DABCYL substrate fluorescence; 100% is mature enzyme control, 0% vehicle; activation, % at 7 µM; 370,000 tested, 0.9% active; AID 652039;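 active = activation above the mean of all tested compounds plus 3 SD, computed per campaign excluding outliers beyond control limits, cut at about 13% in these data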
GAA850 FXN act – frataxin GAA850 promoter activation; 360,000 tested, 0.56% active; HEK293 lucGAA850 FXN promoter luciferase reporter, 24 h; percent of 10 µM SAHA response; activation, % at 6 µM;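 active = activation above the average of all compounds screened plus 3 SD, cutoff fixed separately per campaign, cut at about 7.5% in these data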
FAS-TE inh – blocks the thioesterase domain of human fatty acid synthase. recombinant FAS-TE, OMFH fluorogenic substrate, fluorescence endpoint. inhibition, % at 15 µM. 360,000 tested, 0.67% active;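 active = compounds whose normalised, plate-corrected inhibition of enzyme fluorescence in the single-dose primary screen is 50% or more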
Target sequence (P49327 whole entry, looked up, the tested form may be a part): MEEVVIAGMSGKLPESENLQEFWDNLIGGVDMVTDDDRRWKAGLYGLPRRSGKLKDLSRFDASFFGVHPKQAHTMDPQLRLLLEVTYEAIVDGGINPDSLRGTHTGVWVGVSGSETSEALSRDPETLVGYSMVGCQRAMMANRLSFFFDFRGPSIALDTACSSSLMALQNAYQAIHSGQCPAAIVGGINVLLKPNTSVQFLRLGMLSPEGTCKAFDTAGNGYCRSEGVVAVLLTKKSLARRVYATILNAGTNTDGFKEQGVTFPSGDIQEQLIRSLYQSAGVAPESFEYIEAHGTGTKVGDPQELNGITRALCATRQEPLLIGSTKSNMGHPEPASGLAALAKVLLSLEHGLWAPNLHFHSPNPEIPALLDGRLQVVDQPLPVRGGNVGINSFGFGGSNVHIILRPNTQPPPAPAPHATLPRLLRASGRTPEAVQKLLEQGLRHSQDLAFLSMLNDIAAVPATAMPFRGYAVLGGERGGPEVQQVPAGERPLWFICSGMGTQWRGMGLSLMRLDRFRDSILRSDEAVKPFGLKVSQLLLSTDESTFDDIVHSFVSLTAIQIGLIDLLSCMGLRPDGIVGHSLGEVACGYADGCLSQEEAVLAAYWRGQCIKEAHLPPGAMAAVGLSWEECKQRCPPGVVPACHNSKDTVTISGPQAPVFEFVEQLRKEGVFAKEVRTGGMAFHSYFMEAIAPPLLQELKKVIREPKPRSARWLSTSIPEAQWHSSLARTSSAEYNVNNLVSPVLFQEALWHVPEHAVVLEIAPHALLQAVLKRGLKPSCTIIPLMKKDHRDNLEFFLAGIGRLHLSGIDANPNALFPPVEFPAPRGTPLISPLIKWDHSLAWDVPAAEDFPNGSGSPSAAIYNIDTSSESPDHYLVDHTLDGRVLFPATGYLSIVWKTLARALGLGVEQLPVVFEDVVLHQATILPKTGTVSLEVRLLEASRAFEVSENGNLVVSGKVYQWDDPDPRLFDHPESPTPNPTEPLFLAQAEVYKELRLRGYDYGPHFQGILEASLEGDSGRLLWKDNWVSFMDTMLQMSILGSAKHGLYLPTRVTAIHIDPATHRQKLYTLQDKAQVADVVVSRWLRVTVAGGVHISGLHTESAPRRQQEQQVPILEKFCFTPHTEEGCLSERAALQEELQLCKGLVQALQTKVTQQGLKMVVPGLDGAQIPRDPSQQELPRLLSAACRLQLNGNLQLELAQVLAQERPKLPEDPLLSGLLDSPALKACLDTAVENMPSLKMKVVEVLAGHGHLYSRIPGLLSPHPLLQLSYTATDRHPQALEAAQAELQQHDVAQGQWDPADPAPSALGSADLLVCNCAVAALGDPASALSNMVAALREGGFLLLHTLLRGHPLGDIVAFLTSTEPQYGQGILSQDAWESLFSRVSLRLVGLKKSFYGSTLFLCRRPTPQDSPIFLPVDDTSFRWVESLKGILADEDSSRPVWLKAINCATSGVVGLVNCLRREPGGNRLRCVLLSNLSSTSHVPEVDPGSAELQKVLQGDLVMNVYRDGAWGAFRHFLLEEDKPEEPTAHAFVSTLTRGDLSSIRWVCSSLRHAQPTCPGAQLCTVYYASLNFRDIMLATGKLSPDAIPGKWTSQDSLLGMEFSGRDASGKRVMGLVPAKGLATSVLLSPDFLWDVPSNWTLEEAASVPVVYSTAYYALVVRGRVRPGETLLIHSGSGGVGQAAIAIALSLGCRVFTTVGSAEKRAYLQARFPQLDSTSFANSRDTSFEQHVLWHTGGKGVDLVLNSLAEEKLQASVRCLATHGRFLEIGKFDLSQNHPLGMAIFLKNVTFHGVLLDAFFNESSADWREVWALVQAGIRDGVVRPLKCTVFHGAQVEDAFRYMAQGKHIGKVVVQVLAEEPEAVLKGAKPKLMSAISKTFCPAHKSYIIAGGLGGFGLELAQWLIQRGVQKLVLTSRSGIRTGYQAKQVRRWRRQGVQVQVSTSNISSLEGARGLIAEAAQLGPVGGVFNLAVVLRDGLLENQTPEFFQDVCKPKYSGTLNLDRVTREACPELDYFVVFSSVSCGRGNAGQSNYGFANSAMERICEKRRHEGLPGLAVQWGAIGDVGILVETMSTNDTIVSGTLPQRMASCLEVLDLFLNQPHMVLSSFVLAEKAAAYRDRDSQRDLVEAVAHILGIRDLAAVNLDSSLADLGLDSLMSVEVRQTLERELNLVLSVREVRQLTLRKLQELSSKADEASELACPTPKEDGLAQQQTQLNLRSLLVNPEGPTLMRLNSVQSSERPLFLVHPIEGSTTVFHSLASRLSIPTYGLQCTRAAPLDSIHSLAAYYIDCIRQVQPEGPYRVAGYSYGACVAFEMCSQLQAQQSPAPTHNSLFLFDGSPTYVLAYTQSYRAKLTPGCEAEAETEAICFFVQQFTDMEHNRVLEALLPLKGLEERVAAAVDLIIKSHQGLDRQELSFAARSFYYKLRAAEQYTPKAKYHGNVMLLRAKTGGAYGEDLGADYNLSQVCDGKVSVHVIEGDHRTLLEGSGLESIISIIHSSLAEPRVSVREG
proKLK7 act conf – proKLK7 activation, confirmation. shares compounds with proKLK7 act. activation, % at 7 µM. purified proKLK7, EDANS-DABCYL substrate fluorescence; scaled: vehicle 0, mature enzyme 100. 3,200 tested, 68% active;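 active = activation, as change over the incubation, above the mean of all tested compounds plus 3 SD, cut at about 13% in these data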
EDANS interfere – fluorescence interference counter-screen for KLK7 activators. 3,200 tested, 80% active. activation, % at 7 µM. EDANS-DABCYL substrate fluorescence interference, no enzyme, 4 h; solvent 0%, active enzyme control 100%. shares compounds with proKLK7 act;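 active = activation above the all-compound mean plus 3 SD, ignoring values outside control-based bounds, cut at about 4.8% in these data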;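 note: value is the 4 h activation minus the activation read at time zero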
K7 EDANS ctr – EDANS fluorescence interference in dose response, no enzyme. shares compounds with proKLK7 act. EDANS-DABCYL peptide fluorescence interference. EC50, µM. 250 tested, 20% active. AID 720493;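 active = compounds that raise the fluorescence signal in this interference counterscreen, with EC50 at or below 10 µM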;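 note: intact quenched peptide substrate alone read at 355 nm excitation and 520 nm emission; signal is fluorescence gain from T0 to T4 after four hours at room temperature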
A number is an active result; i = inactive; nt = no result shown. Shown are actives, neighbours in structure and some others; about 2.9% of the full set was active somewhere.

SMILES	SMARCA2 act	proKLK7 act	GAA850 FXN act	FAS-TE inh	proKLK7 act conf	EDANS interfere	others
CCCC(=O)N(Cc1cccnc1)c1nc2c(OC)ccc(Cl)c2s1	i	i	i	i	nt	nt
CCCC(=O)Nc1cccc(-c2cn3cccnc3n2)c1	i	30.2	i	i	42.2	45.1
COc1ccccc1OCC(=O)Nc1nc(-c2ccc(S(=O)(=O)N3CCOCC3)cc2)cs1	i	i	i	i	nt	nt
COc1ccccc1CC(=O)Nc1ccc(NC(=O)c2cccs2)cc1	i	52	i	i	73	59	K7 EDANS ctr=8.2
COCCNC(=O)c1cc2c(=O)n3cccc(C)c3nc2n(Cc2ccncc2)c1=N	i	141	i	i	44	54
C[C@]12c3[nH]c4cc(-c5ccco5)ccc4c3CCN1C(=O)[C@@H](CC(=O)NCCc1ccccn1)C[C@@H]2C(=O)N1CCOCC1	i	112.8	i	i	52.1	67.9
Cc1cc(OCCCC(=O)NCCc2ccccn2)ccc1Cl	i	i	i	i	nt	nt
COc1ccc(NC(=O)CN(C)C(=O)c2sc3ccccc3c2Cl)cc1	i	i	i	i	nt	nt
COc1ccc(OC)c(NC(=O)c2cc(S(=O)(=O)NCc3ccco3)ccc2F)c1	i	13.4	i	i	i	i
CC(=O)Nc1ccc(S(=O)(=O)Nc2cccc(-c3cn4cccnc4n3)c2)cc1	i	43	i	i	i	7.8
O=C(c1cc(-c2cccs2)nc2ccccc12)N1CCN(CCO)CC1	i	14.0	i	i	22.3	14.1	K7 EDANS ctr=i
O=C(NC1CCCCC1)NC12CC3CC(CC(C3)C1)C2	i	i	i	i	nt	nt
COc1ccc(-c2cc3ccc(O)cc3oc2=O)cc1	i	53	i	i	75	74
CNc1cc(-c2cccc(OC)c2F)nc2ccnn12	i	38	i	i	28	27
CCOC(=O)N1CCN(C(=O)Nc2ccc3nc(-c4ccccn4)c(-c4ccccn4)nc3c2)CC1	i	32.4	i	i	31.8	32.6
Cc1cc(C)n2cc(CSCc3ccccc3)nc2n1	i	13.8	i	i	25.3	20.6	K7 EDANS ctr=i
Cc1ccsc1/C=C1\Oc2cc(O)ccc2C1=O	i	15	i	i	21	24
COc1cccc2c(=O)c3ccccc3oc12	i	13	i	i	15	21
CS(=O)(=O)NN1C(=O)c2ccccc2NC1c1ccccc1O (centres undefined)	i	36	i	i	i	6.4
NNC(=O)c1sc(-c2ccc(Cl)cc2)cc1N	i	i	i	i	nt	nt
COCCCNC(=O)COc1cc2c(c3oc(=O)c(C)c(C)c13)CCC(C)(C)O2	i	18	i	i	i	i
COC(=O)C1=CN(Cc2ccc(OC)c(OC)c2)C=C(C(=O)OC)C1c1ccc(F)cc1	i	i	i	i	nt	nt
CCOc1ccccc1C1C2=C(COC2=O)Nc2cc3c(cc21)OCO3 (centres undefined)	i	16	i	i	i	i
O=c1oc2cc(O)ccc2cc1-c1ccccc1	i	72	i	i	66	77
O=S(=O)(Nc1ccc(-c2nc3cccnc3s2)cc1)c1cc(F)ccc1F	i	16	i	i	20	21
SMILES	SMARCA2 act	proKLK7 act	GAA850 FXN act	FAS-TE inh	proKLK7 act conf	EDANS interfere	others
N#CC(c1ccc(Cl)nn1)c1ccc(Cl)cc1Cl (centres undefined)	i	i	i	i	nt	nt
CCN(CC)C(=O)[C@H]1C[C@H](CC(=O)NCCc2ccccn2)C(=O)N2CCc3c([nH]c4cc(-c5ccco5)ccc34)[C@]12C	i	147.2	i	i	64.4	78.9
O=C1CCC(C(=O)OCC(=O)C23CC4CC(CC(C4)C2)C3)N1 (centres undefined)	i	i	i	i	nt	nt
C#CCn1c(=NC(=O)c2ccc(S(=O)(=O)N3CCCc4ccccc43)cc2)sc2cc(S(N)(=O)=O)ccc21	i	50.8	i	i	i	23.9
O=C(O)CC(c1cccc(Cl)c1)n1cccc1 (centres undefined)	i	i	i	i	nt	nt
CC(=O)CSc1ccc(-c2nc3ccccc3[nH]2)cn1	i	i	i	i	nt	nt
O=C(c1ccoc1)N1CCC2(CC1)Oc1ccc(F)cc1C(=O)C21CC(c2ccccc2)=NO1 (centres undefined)	i	i	i	i	nt	nt
c1cc(-c2ccc(CN3CCOCC3)cc2)n2ccnc2c1	i	24	i	i	21	22
COc1ccc(CN2CCNC(=O)C2CC(=O)NC2CCCCCC2)c(F)c1 (centres undefined)	i	i	i	i	nt	nt
Cc1cccc2nc(-c3ccco3)oc(=O)c12	i	i	i	i	nt	nt
Fc1ccc(-c2nc(-c3cccs3)no2)cc1	i	i	i	i	nt	nt
Cc1cccc(N2CCN(C(=O)C3CCN(c4nnc(-n5cccc5)s4)CC3)CC2C)c1 (centres undefined)	i	i	i	i	nt	nt
COc1ccccc1CN1CCCC(CNC(=O)c2cccc3ccccc23)C1 (centres undefined)	i	i	i	i	nt	nt
Nc1nc2ncccn2c1-c1ccc(F)c(F)c1	i	21.9	nt	nt	23.9	18.7	K7 EDANS ctr=i
CCOC(=O)c1cc2ccc(OC(=O)c3ccco3)cc2oc1=O	i	100.6	i	i	667.9	658.7
CCOC(=O)c1cnn2c(C)cc(-c3ccccc3)nc12	7.9	23.5	i	i	21.5	31.7
Cc1ccccc1CN1CCN(CC(=O)NC(C)c2ccccc2)CC1 (centres undefined)	i	i	i	i	nt	nt
CC1CC(OCC(O)CN2CCCCC2C)CC(C)(C)C1 (centres undefined)	i	i	i	i	nt	nt
CC(=O)Nc1cc2c(ccc3ccccc32)oc1=O	i	23.2	i	i	47.8	56.6
Cc1ccccc1SCC(=O)OCC(=O)Nc1sccc1C(N)=O	i	i	i	i	nt	nt
Cc1ccc(-c2cn3cccnc3n2)cc1NC(=O)c1ccc(Br)o1	i	22	i	i	17	4.9	K7 EDANS ctr=i
C/C(=N\NS(=O)(=O)c1ccc(C)c([N+](=O)[O-])c1)c1cc2ccccc2o1	i	i	i	i	nt	nt
Cc1cc(C(=O)N/N=C/c2cn(C)nc2C)c2ccccc2n1	i	i	i	i	nt	nt
Cc1cc(NC(=O)c2cc([N+](=O)[O-])ccc2Cl)no1	i	i	i	i	nt	nt
Cc1cccn2c(=O)c3cc(C(=O)O)n(C)c3nc12	i	21	i	i	49	48
COc1nc(-c2ccccc2)ccc1-c1noc(-c2ccccc2)n1	i	i	i	i	nt	nt
COc1ccc2sc(C)cc(=O)c2c1	i	51	i	i	37	43
COc1cc(NC(=O)c2cccs2)c(OC)cc1NC(=O)c1ccco1	i	i	i	i	nt	nt
CC1CCCN(S(=O)(=O)c2cccc(-c3cn4cccnc4n3)c2)C1 (centres undefined)	i	i	i	i	nt	nt
